hgDAF-12 ag – H. glycines DAF-12 receptor agonists, primary screen, cell-based, luminescence, HEK293, GAL4 fusion, UAS-luciferase; Nuclear hormone receptor DAF-12 (Heterodera glycines), GAL4 fusion; HEK293 GAL4-hgDAF12 UAS-luciferase reporter, agonist luminescence; normalized to butyrate control; activation, % at 6.8 µM; 370,000 compounds, 1.8% hits; AID 687014, 2013;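 active = activation above a cutoff set at the mean of all screened compounds plus 3 SD, cut at about 10% in these data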
DAX1 inh-1 – DAX1 (NR0B1) inhibitors, primary screen, cell-based, HEK293, Gal4-DAX1, luciferase luminescence | Nuclear receptor subfamily 0 group B member 1 (Homo sapiens), P51843 | HEK293 Gal4-DAX1 luciferase reporter | inhibition, % at 6.75 µM | 340,000 compounds, 0.99% hits | AID 504766, 2011;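 active = inhibition above the mean over all tested compounds plus 3 SD, cut at about 4.2% in these data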;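 note: inhibition shows as a rise in luminescence from relieved DAX1 repression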
hcDAF-12 act – H. contortus DAF-12 nuclear receptor activators, primary screen, cell-based, luminescence, HEK293, lit1-tk-luc reporter. HEK293 hcDAF-12 lit1-tk-luc reporter; 0% DMSO, 100% Δ7-dafachronic acid. activation, % at 6.8 µM. 370,000 compounds, 1.4% hits;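 active = activation above the mean of all tested compounds plus 3 SD, cut at about 5.5% in these data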
ssDAF12 agonist – S. stercoralis DAF-12 nuclear receptor activators, primary screen, cell-based, luminescence, HEK293, GRIP1 co-expression, lit1-tk-luc | Nuclear hormone receptor DAF-12 (Strongyloides stercoralis) | HEK293 ssDAF-12/GRIP1 lit1-tk-luc reporter; % of 3 µM dafachronic acid response | activation, % at 6.8 µM | 370,000 compounds, 1% hits | AID 652126, 2013;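 active = activation above the mean over all tested compounds plus 3 SD, cut at about 0.9% in these data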
SMARCA2 activ – SMARCA2 (BRM) function activators, primary screen, cell-based, luminescence, high throughput; MG213 cells, MMTV-luciferase reporter, dexamethasone, overnight; activation, % at 9.1 µM; 370,000 compounds, 1% hits; in the data active = activation above about 7.8%
DAX1 inh-2 – DAX1 (NR0B1) inhibitors on StAR promoter, primary screen, cell-based, luminescence, SF-1 (NR5A1), full-length DAX-1 | 370,000 compounds, 1.1% hits | AID 652010, 2013 | HEK293T StAR-luciferase reporter, SF-1/DAX-1 repression relief | inhibition, % at 6.8 µM;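 active = inhibition above the mean over all tested compounds plus 3 SD, cut at about 3.6% in these data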;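 note: higher inhibition means more luminescence from relief of DAX-1 repression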
DAX1 conf – DAX1 (NR0B1) inhibitors relieving SF-1 repression, confirmation, cell-based, luminescence, HEK293T, full-length DAX-1, SF-1 activated StAR promoter; shares compounds with DAX1 inh-2; HEK293T StAR-promoter luciferase reporter, SF-1/DAX-1 repression; inhibition, % at 6.8 µM; 2,400 compounds, 87% hits;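 active = inhibition above the average of every tested compound plus 3 SD, cut at about 3.8% in these data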
Target sequence (P51843 whole entry, looked up): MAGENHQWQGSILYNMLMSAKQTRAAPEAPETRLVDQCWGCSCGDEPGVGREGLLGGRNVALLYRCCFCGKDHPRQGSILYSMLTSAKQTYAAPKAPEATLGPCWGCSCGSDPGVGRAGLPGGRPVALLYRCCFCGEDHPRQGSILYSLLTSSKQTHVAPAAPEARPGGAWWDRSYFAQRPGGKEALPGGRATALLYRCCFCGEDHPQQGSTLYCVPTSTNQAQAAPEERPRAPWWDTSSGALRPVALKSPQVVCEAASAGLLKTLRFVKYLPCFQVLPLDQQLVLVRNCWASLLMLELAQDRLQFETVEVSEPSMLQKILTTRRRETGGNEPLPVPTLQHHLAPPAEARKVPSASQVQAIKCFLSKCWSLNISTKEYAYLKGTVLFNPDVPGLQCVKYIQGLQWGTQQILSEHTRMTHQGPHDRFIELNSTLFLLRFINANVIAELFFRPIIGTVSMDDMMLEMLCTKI
SF1 AF2mut Luc – StAR reporter signal changes without DAX1, counter-screen for DAX1 inhibitor project, cell-based, luminescence, AF-2 mutant SF-1, transactivation. shares compounds with DAX1 inh-2. HEK293 StAR-luciferase, SF-1 AF2 mutant. inhibition, % at 6.8 µM. 2,400 compounds, 78% hits. AID 652136, 2013;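 active = inhibition above the mean of all tested compounds plus 3 SD, cut at about 3% in these data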
Of the large screens only hits and unclear results are named; the others gave an inactive call (follow-up assays come after a bar, where shown). An excerpt weighted towards active compounds, which were near 4.8% of everything screened.

Cc1nc(SCc2cccc(C(=O)O)c2)nc2c1CCCC2	none
O=C(CCCN1C(=O)S/C(=C/C=C/c2ccccc2)C1=O)Nc1ccc(C(=O)O)cc1	DAX1 inh-2 5.3 | DAX1 conf 5.2 | SF1 AF2mut Luc 3.8
O=C(OC12CCCN(C1)/C(=C/c1cccnc1)C2)c1cccc(F)c1 (configuration not stated)	none (no result: DAX1 inh-1)
COC(=O)[C@@H]1C[C@@]2(c3ccccc3)c3ccccc3N(S(=O)(=O)c3ccccc3)[C@H]2N1C(=O)CNC1CCCCC1	none (no result: DAX1 inh-1)
O=C(Nc1ccccc1F)c1ccc(C(=O)c2ccccc2)cc1	hgDAF-12 ag 12, DAX1 inh-2 4.7 | DAX1 conf 7.0 | SF1 AF2mut Luc 4.4
Cc1cccc(C(=O)Nc2ccn(C)n2)c1	DAX1 inh-2 4.9 | DAX1 conf 5.8 | SF1 AF2mut Luc 3.0
O=[N+]([O-])c1ccc(/C=N\N2CCN(c3ccc(Cl)cc3)CC2)cc1	none
O=C(COc1ccccc1Br)NC(=O)NC1CCCC1	DAX1 inh-2 4.9 | DAX1 conf 7.3 | SF1 AF2mut Luc 4.3
COC(=O)c1cc(-c2cccc(C#N)c2)c(=O)n2c1CCC2	none (no result: DAX1 inh-1)
CCCCOCCCNC(=O)C[C@H]1C(=O)N(Cc2ccc(OC)cc2)C2=CCCC[C@@]21C(=O)OCC	none (no result: DAX1 inh-1)
COc1ccc(C2C(C(=O)N3CCOCC3)CC(=O)N2c2ccc(OC)cc2)cc1 (configuration not stated)	none (no result: DAX1 inh-1)
COc1ccccc1Cc1c(-c2ccc(C)cc2)nc2ccc(Br)cn12	hgDAF-12 ag 23, hcDAF-12 act 6.3, DAX1 inh-2 7.4 (no result: DAX1 inh-1) | DAX1 conf 8.2 | SF1 AF2mut Luc 5.6
C[C@@H]1C(=O)N2N=Cc3cc4ccccc4cc3[C@H]2N2N=Cc3cc4ccccc4cc3[C@@H]12	none (no result: DAX1 inh-1)
CCOC(=O)C1=C(C(=O)OCC)C2N(Cc3ccc(C(F)(F)F)cc3)c3ccccc3[C@@]23C[C@@H](C(=O)OC)N(S(=O)(=O)c2ccc(OC)cc2)C3=N1 (some centres not stated)	none (no result: DAX1 inh-1)
c1ccc(-c2ncc(CSc3nncn3-c3ccccc3)s2)cc1	none
C(=N\Nc1ccccn1)/c1ccc(N2CCOCC2)cc1	hgDAF-12 ag 10.8, DAX1 inh-2 5.0 | DAX1 conf 8.8 | SF1 AF2mut Luc 7.0
OC(c1ccccc1)(c1ccccc1)C1CCN(CCCOc2ccc(Br)cc2)CC1	none (no result: DAX1 inh-1)
CCN(C(=O)c1cc2c(=O)n3ccccc3nc2n1C)C1CCCCC1	DAX1 inh-2 4.9 | DAX1 conf 4.6 | SF1 AF2mut Luc inactive
Cc1ccc2occ(/C=N/NC(=O)c3ccccc3O)c(=O)c2c1	hcDAF-12 act 6.4, DAX1 inh-2 10 | DAX1 conf 7.3 | SF1 AF2mut Luc 7.6
O=C(CCNC(=O)N1CC(=O)Nc2ccccc21)NCc1ccc(F)cc1	DAX1 inh-2 6.0 | DAX1 conf 5.3 | SF1 AF2mut Luc 3.3
COC(=O)[C@]12C[C@H](CC(=O)N3CCC(c4ccccc4)CC3)C(=O)N(CCC3=CCCCC3)C1=C[C@H](C1CCCC1)O[C@@H]2C	none (no result: DAX1 inh-1)
O=C(Nc1ccccc1Cl)NC1CCCCCCC1	DAX1 inh-2 5.2 | DAX1 conf 3.8 | SF1 AF2mut Luc inactive
O=C(Nc1cccc(NC(=O)c2ccc(Br)o2)n1)c1ccc(Br)o1	none
COc1cc2ccccc2cc1C(=O)Nc1cc(C)ccn1	hgDAF-12 ag 12, hcDAF-12 act 6.4, DAX1 inh-2 5.3 | DAX1 conf 4.2 | SF1 AF2mut Luc inactive
COc1cc2ccccc2nn1	none
Cc1ccc(/C=N/Nc2ccc(C(=O)O)cc2)s1	none
Cc1ccccc1Cn1cc(COC(=O)NCC(C)C)nn1	none (no result: DAX1 inh-1)
O=C1N2Cc3ccccc3C2CS(=O)(=O)N1C1CCCC1 (configuration not stated)	none (no result: DAX1 inh-1)
CCCC(=O)Nc1ccc(NC(=O)c2ccccc2)nc1	DAX1 inh-2 4.7 | DAX1 conf 13 | SF1 AF2mut Luc 6.6
O=C(O)COc1ccccc1C=NNC(=O)Cc1cc(=O)[nH][nH]1	none (no result: DAX1 inh-1)
CCC1(c2ccccc2)NC(=S)N(c2ccc(C)cc2)N1 (configuration not stated)	none
Cc1nc(-c2cccc(NC(=O)c3ccco3)c2)cs1	DAX1 inh-2 4.7 | DAX1 conf inactive | SF1 AF2mut Luc inactive
Cc1[nH]n(-c2cccc(Cl)c2)c(=O)c1C=NCc1ccco1	hgDAF-12 ag 12, DAX1 inh-1 5.7, DAX1 inh-2 5.8 | DAX1 conf 8.3 | SF1 AF2mut Luc 5.1
O=C(O)c1cccc(Nc2nc3ccccc3nc2NS(=O)(=O)c2ccc(F)cc2)c1	DAX1 inh-2 6.6 | DAX1 conf inactive | SF1 AF2mut Luc 3.9
Cc1ccc2nc(-c3cccc(Br)c3)c(Cc3ccccn3)n2c1	ssDAF12 agonist 1.1, DAX1 inh-2 5.1 (no result: DAX1 inh-1) | DAX1 conf 7.8 | SF1 AF2mut Luc 5.0
C=CCN(Cc1ccc2c(c1)OCO2)C(C#CC1CC1)C(C)C (configuration not stated)	none (no result: DAX1 inh-1)
COc1ccc2oc(C(=O)Nc3nnc(C)s3)c(C)c2c1	hgDAF-12 ag 11, DAX1 inh-2 10 | DAX1 conf 16 | SF1 AF2mut Luc 5.9
Cc1ccc(-n2ncc3c(N4CCCC(C)C4)ncnc32)c(C)c1 (configuration not stated)	hgDAF-12 ag 11, DAX1 inh-2 4.8 | DAX1 conf 7.2 | SF1 AF2mut Luc 5.5
CC(=O)NC1C(=O)N=C(SCC(=O)Nc2c(C)cccc2C)NC1=O (configuration not stated)	none
COc1ccc(NC(=O)NC2CCCCCCC2)cc1	hgDAF-12 ag 13, hcDAF-12 act 5.8, ssDAF12 agonist 0.9, DAX1 inh-2 12 | DAX1 conf 10 | SF1 AF2mut Luc 5.8
O=C(Nc1ncccc1O)c1ccc(NS(=O)(=O)c2ccc3[nH]c(=O)[nH]c3c2)cc1	DAX1 inh-2 15 | DAX1 conf 19 | SF1 AF2mut Luc 15
